About 400 (5.1%) of roughly 7,900 compounds showed an effect of 50% or more. For the sample, strong results were picked, then their nearest neighbours and some compounds at random.
The molecules below were run against Parkinson's disease protein 7 (PARK7/DJ1) (human, UniProt Q99497) (assay: primary screen, percent inhibition; read as competition with a fluorescent probe by fluorescence polarization; higher = more effect of the substance). Details: 100 µM.
Chain of Parkinson's disease protein 7 (PARK7/DJ1) (Q99497 whole entry, looked up, the tested form may be a part): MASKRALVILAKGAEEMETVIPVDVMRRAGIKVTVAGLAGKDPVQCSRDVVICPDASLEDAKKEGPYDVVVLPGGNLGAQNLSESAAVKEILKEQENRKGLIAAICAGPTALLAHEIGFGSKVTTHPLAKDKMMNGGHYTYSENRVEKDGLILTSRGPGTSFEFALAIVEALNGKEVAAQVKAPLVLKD
Method in brief: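 Covalent fragments at 100 μM final were incubated 2 h with 0.2 μM PARK7, then 20 nM probe JYQ-107 added for a further 2 h. Fluorescence polarization read at 480/520 nm; relative FP loss versus reference controls gave remaining enzyme activity.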
`CN(CC(=O)Nc1ncc(S(=O)(=O)F)s1)S(C)(=O)=O` gave an Inhibition % of 9.17%. In the case of `O=C1SCCN1CN1CCC(c2ccccc2)CC1`, the Inhibition % is reported as 11.7%. `O=C(CC1SC(=O)NC1=O)Nc1ccc(Cl)cc1` (stereo not shown) gave an Inhibition % of 95.7%. Work on `N#Cc1ccnc2ccnn12` yielded an Inhibition % of 4.63%. In the case of `C=CC(=O)Nc1cc(S(=O)(=O)N(C)C)ccc1Cl`, the Inhibition % is reported as 6.55%. `COc1ccc(C2=NC(=Cc3csc(C)n3)C(=O)O2)cc1` gave an Inhibition % of 14.1%. In the case of `CN(Cc1cccc(C(F)(F)F)c1)C(=O)CCl`, the Inhibition % is reported as 37.1%. `O=S(=O)(F)c1ccc(S(=O)(=O)Nc2ccnnc2)cc1` gave an Inhibition % of 8.23%. `CC(=O)NCc1ccc(C(=O)CCl)cc1` gave an Inhibition % of 77.1%. Molecule `Cc1cc(NS(=O)(=O)C2=CCCCC2)c[nH]c1=O` has an Inhibition % of 48.5%. `O=C(Cc1ccccc1Cl)N1CCCCC1C1OCCO1` (stereo not shown) showed an Inhibition % of 14.3%. For `Cc1cn2c(C=C(C#N)c3ccccn3)c(C)nc2s1`, the Inhibition % was 13.6%. Work on `CCOc1ccncc1S(=O)(=O)Oc1cccc(F)c1` yielded an Inhibition % of 58.4%. In the case of `COc1ccccc1CNC(=O)CCl`, the Inhibition % is reported as 28%. With `O=C(NCCCS(=O)(=O)F)c1cccs1` the Inhibition % was 98.9%. With `O=C(O)Cc1ccc(CS)cc1` the Inhibition % was 58.7%. `C=CS(=O)(=O)Nc1ccccc1` gave an Inhibition % of 6.78%. For `CC1CCC(N(C)C(=O)CCl)CC1` (stereo not shown), the Inhibition % was 101%. `C=CC(=O)N1CCC(NC(=O)c2oc(C)cc2C)CC1` gave an Inhibition % of 3.91%. Work on `O=C(CCl)Nc1ccc(N=Nc2ccccc2)cc1` yielded an Inhibition % of 5.15%. `CC(C)(C)c1ccc(NC(=O)CCl)cc1` showed an Inhibition % of 100%. `NC(=O)C1CCCN(S(=O)(=O)C=Cc2ccccc2)C1` (stereo not shown) was tested, and the Inhibition % was 6.58%. Molecule `O=C(O)c1cc(S(=O)(=O)F)ccc1Cl` has an Inhibition % of 7.95%. `CCc1nccn1S(=O)(=O)c1ccc(Cl)c(C)c1` gave an Inhibition % of 1.29%. `O=c1[nH]c(=O)n(C2CC2)c2nc(C3CC3)nc(S)c12` gave an Inhibition % of 3.15%. `COC1CCN(c2nc(C#N)c(Cl)s2)CC1` was tested, and the Inhibition % was 7.16%. Molecule `O=C(O)CNS(=O)(=O)C=Cc1ccccc1` has an Inhibition % of 84.3%. `Cc1cc(C)nc(S)c1` was tested, and the Inhibition % was 6.52%. Work on `COc1ccc(S(=O)(=O)F)cc1C(=O)O` yielded an Inhibition % of 20.2%. `C=CC(=O)NCC1CCSCC1` showed an Inhibition % of 2.54%. `O=C(CCl)Nc1ccc(Cl)c(Cl)c1` showed an Inhibition % of 63%. Molecule `O=C(CCl)N(Cc1ccccc1)c1ccccc1` has an Inhibition % of 10.7%. For `O=C(c1ccccc1)N1CCN(C(=O)n2ccnc2)CC1`, the Inhibition % was 2.18%. `O=C1CC2(CCCC2)N1` gave an Inhibition % of 4.3%. For `CNC1CCCN(C(=O)C=Cc2cncc(F)c2)C1` (stereo not shown), the Inhibition % was 29.3%. `O=C(CCl)N1CCN(C(=O)CCl)CC1` gave an Inhibition % of 36.5%. `CC(c1ccccc1)N(C)C(=O)Cn1cnc(C#N)n1` (stereo not shown) was tested, and the Inhibition % was 7.46%. Work on `COc1ccc(C=C(C#N)C(N)=O)c(Cl)c1OC` yielded an Inhibition % of 3.63%. Molecule `CN(Cc1cccc(F)c1)S(=O)(=O)F` has an Inhibition % of 8.98%. Molecule `COc1ccc(NC(=O)NC(=O)CCl)cc1` has an Inhibition % of 1.55%. `CSc1ccc(C(=O)CCl)cc1` showed an Inhibition % of 89.6%. In the case of `O=C(CCl)Nc1ccc(F)c(F)c1`, the Inhibition % is reported as 25.9%. In the case of `O=C(O)c1cccnc1S`, the Inhibition % is reported as 5.3%. `C=CC(=O)N1CCCC(N(C)Cc2noc(C)n2)CC1` (stereo not shown) showed an Inhibition % of 1.13%. Work on `O=C(O)c1cccc(NS(=O)(=O)C=Cc2ccccc2)c1` yielded an Inhibition % of -0.0382%. `CNC(=O)c1ccc(NC(=O)CCl)cc1` was tested, and the Inhibition % was 16.6%. Molecule `O=C(CCl)Nc1cc(C(=O)O)cc(C(=O)O)c1` has an Inhibition % of 1.39%. Molecule `O=C(CCl)NCc1cccc(NC(=O)C2CC2)c1` has an Inhibition % of 11.4%. In the case of `C=CC(=O)NCCc1ccc(F)cn1`, the Inhibition % is reported as -26.8%. Work on `Cc1ccnc(NS(=O)(=O)c2ccc(S(=O)(=O)F)cc2)n1` yielded an Inhibition % of 36.3%. With `O=C(CCl)Nc1ccc(F)cc1Cl` the Inhibition % was 13.8%. In the case of `Cc1cc(-n2c(C)cc(C(=O)CCl)c2C)no1`, the Inhibition % is reported as 7.75%. Work on `CN(Cc1nc2ccccc2[nH]1)S(=O)(=O)C1=CCCCC1` yielded an Inhibition % of 8.82%. In the case of `O=C(CCl)N(C1CCCC1)C1CC1`, the Inhibition % is reported as 51.2%. `Cl.O=C(CCl)N1CCN(Cc2ccccc2)CC1` showed an Inhibition % of 7.64%. In the case of `C=CC(=O)N1CC(Cc2cccc(C)c2)C1`, the Inhibition % is reported as 6.59%. In the case of `CN(Cc1cc(Cl)cc(Cl)c1)C(=O)CCl`, the Inhibition % is reported as 32.4%. Work on `CCOc1ccc(S(=O)(=O)n2nc(C)cc2C)cc1C` yielded an Inhibition % of 7.03%. `O=C(C1CCOCC1)N1CCCC(S(=O)(=O)F)C1` (stereo not shown) showed an Inhibition % of 8.98%. `O=C(O)Cc1ccc(NC(=O)CCl)cc1` showed an Inhibition % of 43.8%. `O=C(O)c1csc(NS(=O)(=O)C=Cc2ccccc2)c1` was tested, and the Inhibition % was 62.5%. With `N#Cc1nccnc1N1CCC(C(F)(F)F)CC1` the Inhibition % was 2.52%. Molecule `N#Cc1ccc(NC(=O)CCl)cc1Cl` has an Inhibition % of 29.1%. Work on `CC(C)c1nc2c(n1C)CCN(c1cccnc1C#N)C2` yielded an Inhibition % of 87%. `O=S(=O)(F)CCSc1nc2ccccc2o1` was tested, and the Inhibition % was 70.3%. `COc1ccc(NS(=O)(=O)C=Cc2ccccc2)cn1` gave an Inhibition % of 59.9%. For `O=C(NCCc1ccc(F)cc1)n1ccnc1`, the Inhibition % was 12.7%. For `C=CC(=O)Nc1cnn2ccccc12`, the Inhibition % was 97%. `CC1(C2CC2)CCN(c2cncc(C#N)n2)CC1` showed an Inhibition % of 6.7%. With `O=C(CCl)Nc1cc(C2CC2)nn1-c1ccccc1` the Inhibition % was 18.1%. In the case of `CN(C)C(=O)c1ccc(B2OC(C)(C)C(C)(C)O2)c(Cl)c1`, the Inhibition % is reported as 2.75%. For `O=C(CCl)c1ccc(F)c(Cl)c1`, the Inhibition % was 99.2%. For `COCCn1c(C)cc(C(=O)CCl)c1C`, the Inhibition % was 49.1%. With `C=CC(=O)N1CCN(c2cccc(OC(F)F)c2)CC1` the Inhibition % was 6.79%. In the case of `O=C(O)c1ccnnc1S`, the Inhibition % is reported as 83.3%. Molecule `CC1(C)OB(c2ccc3ccc(N)cc3c2)OC1(C)C` has an Inhibition % of 86.8%. In the case of `O=C(CCl)NC(=O)Nc1ccc2c(c1)OCO2`, the Inhibition % is reported as 1.46%. Molecule `OB(O)c1ccc(-c2ccccc2)cc1F` has an Inhibition % of 24.2%. For `O=C(c1ccccc1)N1CCCC(S(=O)(=O)F)C1` (stereo not shown), the Inhibition % was 32.4%.

Source: paper PMC9574860, “Chemical Toolkit for PARK7: Potent, Selective, and High-Throughput” (Journal of Medicinal Chemistry, 2022)
